Reference: the supplement of paper PMC6555819

test system: VDR:RXRa (NR concentration 270 nM, RXRa partner concentration 90 nM); assay: PBM binding z-score (relative to random genomic background probes); higher = stronger binding; sequences stand for … in GC…GCGATTGACAGCGTAGAATGAAGG
Experimental: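 Protein-binding microarray (Agilent 4x180K custom design, double-stranded 60-nt probes: 5' GC cap, 34-nt variable region, 24-nt constant primer region; full probe sequence given). Purified or IVT nuclear receptor:RXRα heterodimers (3:1 NR:RXRα, mostly 270:90 nM) or homodimers were incubated for 1 h in PBS with 2% milk and no ligand, then detected with Alexa488 antibodies. Fluorescence from o1-orientation probes (~5 replicates averaged) was converted to z-scores against 500 random hg19 background probes. Variable regions are seed direct-repeat (DR0–DR5) sites, all their single-nucleotide variants and half-site ablations.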

Row | Sequence | PBM binding z-score
1 | GCAGCTAGGTCAACTGATGGTCAGCTAAAGCTCG | 1.19
2 | GATACAGGGGCAGCTAGAGGCCAGAGTATGGAAA | -0.219
3 | TAGCCTAGGCCATTCAGGGGCCAGTATAGAAAGC | -0.423
4 | TCTCGGAGGACACGAAGGTCACAGCTTTCCAGAG | 4.05
5 | ACTAGCAGGCCATGGGTCACTCAAGATTAGTCCG | 0.6
6 | TCTGCTAGGTCAACGATAGTCAGCTAATCTGCTA | 1.24
7 | GCTAGTTGGTTAGTAAAAGGTCACACACCGGTCG | 3.93
8 | GCAAATAGGTAATACAAGGTGAAAGTCCGATTGT | 0.551
9 | GCTATTAGTTGAAAGGGCAACCGGATGATTCTCG | 0.47
10 | CCTACTGGGCCACGAAATGTCATTGATTCAGTGA | -0.452
11 | TCTACTAGGTCAACGATGGTCAGCTAATCTGCTA | 2.27
12 | GATACAGGGTCAAGGCCAGAGAACGCGTATTGAT | 3.99
13 | TCTCGGAGGACACGAAAGGTTAGAGCTCGACATC | 0.803
14 | GCGGCTAGGTCAACTGATGGTCAGCTAAAGCTCG | 1.28
15 | CCTCGGAGTACAGAAGGTCAGAGCTGTCCGCTTT | 1.64
16 | ATATGTAGGTTATCGGGTCAATCAGTTTGCGCAT | 5.29
17 | ATCTCTATGTAAGACTCAGTTCAGTGAAGAACGC | 0.971
18 | CAAACTAGGTCACGAAAGCTCAAAGTCGAATGAC | 2.37
19 | GCGACTGGGGCATCAGCAGATTACCATAACTTAA | -0.562
20 | CAAACTAGGTCAAGACGTCAAAGTCCGCTTCCCG | 1.62

Row | Sequence | PBM binding z-score
21 | GCTGCTAGGTCAGGTTGGTCAGCTTACGGGTACG | 0.539
22 | CCTTACGGGTCACTGACAGATTATAGCATTTGGA | 3.13
23 | CGTCAAAGTTCAACTAAGGTAACGTCAAGCACGC | 4.83
24 | ATACCAAGGTGATCGTAAGGTCGTTGATACTAAC | 2.74
25 | GCGACAGGGGCAAAGCAGGTTACCATAAGGTTGG | 0.898
26 | ATATGTAGGATAAGGGTCATTCAGGTTGGTTCGC | 5.49
27 | CGTCCAAGGTCATAGTAGGTCAGTGAAGACAGAT | 5.64
28 | TCTCGTAGATCAACAGGAGGTTAAGAAAGATCGA | 0.875
29 | CCTTACGGGTCACGAGGATATAGCACGACGAGCG | 3.9
30 | AGGATGAGGTTATACGTAGATCAGGGAAGAAAGT | 1.66
31 | CGAACTAGGTCATCCAGGATAGTGAATACATTGA | 3.02
32 | GCTCCGAGGACAAGGTCAGAGCTTTGTCCGTAGA | 1.43
33 | CCTGCTGGGCCATCAGGTCATTGATATCAACGTT | 1.59
34 | AATATTAGTTGACTTAGGGCAACCGATACGACGC | 0.46
35 | ACAATGAGGTTATACGTAGATCAGGGAAGAAAGT | 1.5
36 | CCGACTGGGGCAAGGTTACCATGACGCACAGCCA | -0.0991
37 | ATCGAAAGGTCGAAGGGGAGTATACCCACCCGAA | 2.67
38 | GAATATAGGTAATACAAGGTGAAAGTCCGATTGT | 0.758
39 | TCTTGTAGATCAACAGAAGGTTAAGAAAGATCGA | 0.765
40 | TCTAGCAGGCCAGAGGGTCACTCGAGAGGTACGG | 1.39
